From PubChem BioAssay (EPA / NIEHS) come the findings set out here.

What is called AC50 is the concentration giving half of the maximal activity seen.

Results filed as inconclusive are left out. Activity calls are given as the source filed them. The calls were made as follows: active = hit-call score of the fitted dose curve at least 0.9, where 1 is the maximum; inconclusive = response in the unintended direction; inactive = score below 0.9.

Sequence of Luciferin 4-monooxygenase (Photinus pyralis) (P08659 whole entry, looked up): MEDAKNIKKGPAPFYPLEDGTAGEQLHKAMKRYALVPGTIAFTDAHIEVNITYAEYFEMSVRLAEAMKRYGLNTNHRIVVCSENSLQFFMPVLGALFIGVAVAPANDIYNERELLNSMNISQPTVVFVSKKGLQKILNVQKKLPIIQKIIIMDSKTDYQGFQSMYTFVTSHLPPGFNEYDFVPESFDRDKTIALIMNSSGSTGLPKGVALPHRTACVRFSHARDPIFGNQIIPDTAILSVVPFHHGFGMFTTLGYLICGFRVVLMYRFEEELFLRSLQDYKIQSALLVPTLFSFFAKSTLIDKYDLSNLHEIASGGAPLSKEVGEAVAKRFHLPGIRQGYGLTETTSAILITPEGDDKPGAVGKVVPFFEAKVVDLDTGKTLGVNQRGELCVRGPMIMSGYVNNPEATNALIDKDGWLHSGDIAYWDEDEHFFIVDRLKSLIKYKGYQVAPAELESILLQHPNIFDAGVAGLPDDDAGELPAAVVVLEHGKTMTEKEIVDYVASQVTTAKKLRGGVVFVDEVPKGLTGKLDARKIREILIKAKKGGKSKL

The assay has as its target Luciferin 4-monooxygenase (Photinus pyralis) (UniProt P08659). Put plainly: CCTE_Simmons_QuantiLum_inhib_2: CCTE's Firefly Luciferase Inhibition Assay, Simmons Lab (AID 2283767).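 As to AC50: potency for inhibitors that lower luciferase luminescence relative to DMSO.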 The procedure: CCTE_Simmons_QuantiLum_inhib_2 is a biochemical, single-readout assay that uses purified luciferase enzyme in a cell-free assay.Measurements were taken 0.5 hour after chemical dosing in a 384-well plate.CCTE_Simmons_QuantiLum_inhib_2 is the assay component measured from the CCTE_Simmons_QuantiLum_inhib_2 assay. It is designed to make measurements of enzyme activity, a form of enzyme reporter, as detected with bioluminescence signals by Luciferase-coupled Quantilum levels technology. This is a secondary assay to CCTE_Simmons_AUR_TPO to evaluate nonspecific enzyme inhibition.Data from the assay component CCTE_Simmons_QuantiLum_inhib_2 was analyzed at the endpoint, CCTE_Simmons_QuantiLum_inhib_2, in the positive analysis fitting direction relative to DMSO as the negative control and baseline of activity. Using a type of enzyme reporter, measures of enzyme activity for loss-of-signal activity can be used to understand inhibition of firefly luciferase. This is an assay endpoint to indicate nonspecific protein inhibition for comparison to aeid 1508 for thyroperoxidase inhibition. To generalize the intended target to other relatable targets, this assay endpoint is annotated to the oxidoreductase intended target family, where the subfamily is monooxygenase.
Quanti-Lum recombinant luciferase (Promega; Madison, Wisconsin) was diluted to 76.9 ng/ml with 200mM potassium phosphate buffer supplemented with 1 mg/ml bovine serum albumin and 65ul (5ng recombinant luciferase) per well was dispensed into opaque, white 384-well plates (Greiner, BioExpress) using an automated liquid handler (BioTek MicroFlo) with a plastic 5 ul tubing cassette. Test compounds were administered using the HDRT as described earlier to achieve a 0.5% final DMSO concentration. Microplates were incubated at 37C in the dark for 30min to mimic the AUR-TPO assay conditions. Luciferase detection reagent (25 ul per well; 9.2 mM dithiothreitol, 75uM Coenzyme A, 147uM dATP, 150uM D-luciferin, 8.9 mM Tricine, 297uM (MgCO3)4.Mg(OH)2.5H20, 742uM MgSO4, 27.8uM EDTA, pH 7.8, final assay concentrations) was then added using a BMG Clariostar plate reader equipped with syringe injectors (BMG LabTech; GmbH). Plates were read using a kinetic luminescence protocol (top read) whereby each well was individually injected with luciferase detection reagent immediately prior to measurement. Three biological replicates of technical singles were run for every chemical concentration tested. A titrated range of LUCINH2 served as a positive control on each plate of the luciferase inhibition screening assay. Test chemicals were administered as a titrated series of 8 concentrations from 5 nM up to 87.5 uM [final] for 30 minutes prior to single endpoint detection. Dimethylsulfoxide [DMSO] was used as the vehicle control. Luciferase Inhibitor I [2-(5-(2-Methoxyphenyl)-1,2,4-oxadiazol-3-yl)pyridine] was used as the positive control and was administered as a titrated series of 8 concentrations from 1 nM up to 100 uM [final].
In the case of `COc1ccc(C(=O)c2ccccc2O)c(O)c1`, the compound was classed as inactive. `Nc1ccc(S(=O)(=O)Nc2cnc3ccccc3n2)cc1`: the call was inactive.

Turning to `Sc1nc2ccccc2s1`, the outcome was inactive. `CCCCC(CC)COC(=O)C=Cc1ccc(OC)cc1` (stereo not given): the outcome was inactive.

Turning to `Cc1c(N(C)CS(=O)(=O)O)c(=O)n(-c2ccccc2)n1C`, the compound was called inactive. As to `Oc1cccc2ccccc12`, the AC50 was 29.9 µM (active). `Cc1cc(C)c(S(=O)(=O)O)cc1N=Nc1cc(S(=O)(=O)O)c2ccccc2c1O`: the AC50 is 2.98 µM (active). On to `CN(C)c1ccc(C(c2ccccc2)c2ccc(N(C)C)cc2)cc1`, for which the result was inactive. For the compound `CCCCC(CC)COC(=O)CS` (stereo not given), the call was inactive. On to `CCN(CC)CCNC(=O)c1c(C)[nH]c(/C=C2\C(=O)Nc3ccc(F)cc32)c1C`, for which the outcome was inactive.
